Here are results for six compounds from ChEMBL document CHEMBL1961873, “Compounds: GSK PKIS; Assays: Nanosyn kinase panel” (2012).

Assay [1] has as its target Tyrosine-protein kinase receptor UFO (Homo sapiens) (UniProt P30530). Particulars: at 1 µM.
In assay [2] the target is Tyrosine-protein kinase Blk (Homo sapiens) (UniProt P51451). Particulars: at 0.1 µM.
For assay [3] the target is unchanged. The following applies: at 1 µM.
In assay [4] the target is T1, Cytoplasmic tyrosine-protein kinase BMX (Homo sapiens) (UniProt P51813).
T1 sequence (whole entry): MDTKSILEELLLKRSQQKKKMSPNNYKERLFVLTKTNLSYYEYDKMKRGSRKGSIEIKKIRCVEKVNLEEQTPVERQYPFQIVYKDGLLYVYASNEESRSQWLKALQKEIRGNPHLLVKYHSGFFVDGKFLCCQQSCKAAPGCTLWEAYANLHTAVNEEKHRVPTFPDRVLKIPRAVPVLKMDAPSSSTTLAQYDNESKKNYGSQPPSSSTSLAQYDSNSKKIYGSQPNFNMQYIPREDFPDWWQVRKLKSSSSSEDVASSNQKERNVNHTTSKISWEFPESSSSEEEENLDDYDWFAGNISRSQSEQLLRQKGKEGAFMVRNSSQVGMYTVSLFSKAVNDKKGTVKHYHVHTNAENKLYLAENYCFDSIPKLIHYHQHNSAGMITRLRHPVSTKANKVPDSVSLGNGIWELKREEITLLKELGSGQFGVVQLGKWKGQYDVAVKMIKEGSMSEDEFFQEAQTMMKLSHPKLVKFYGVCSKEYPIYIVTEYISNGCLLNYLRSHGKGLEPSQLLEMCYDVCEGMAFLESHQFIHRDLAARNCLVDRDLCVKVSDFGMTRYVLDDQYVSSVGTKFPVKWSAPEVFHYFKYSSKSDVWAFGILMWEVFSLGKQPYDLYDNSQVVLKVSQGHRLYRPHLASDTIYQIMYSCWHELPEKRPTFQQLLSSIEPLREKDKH
The following applies: at 0.1 µM.

For assay [5], the target named is T1, Cytoplasmic tyrosine-protein kinase BMX (Homo sapiens). Particulars: at 1 µM.
Assay [6] concerns the target Protein-tyrosine kinase 6 (Homo sapiens) (UniProt Q13882). The following applies: at 0.1 µM.
For assay [7] the target is unchanged. Particulars: at 1 µM.
Assay [8] addresses Tyrosine-protein kinase BTK (Homo sapiens) (UniProt Q06187). Particulars: at 0.1 µM.
For assay [9] the target is unchanged. Particulars: at 1 µM.
Assay [10] addresses Tyrosine-protein kinase CSK (Homo sapiens) (UniProt P41240). Particulars: at 0.1 µM.
For assay [11] the target is unchanged. Particulars: at 1 µM.
Assay [12] deals with T2, Discoidin domain-containing receptor 2 (Homo sapiens) (UniProt Q16832).
T2 sequence (whole entry): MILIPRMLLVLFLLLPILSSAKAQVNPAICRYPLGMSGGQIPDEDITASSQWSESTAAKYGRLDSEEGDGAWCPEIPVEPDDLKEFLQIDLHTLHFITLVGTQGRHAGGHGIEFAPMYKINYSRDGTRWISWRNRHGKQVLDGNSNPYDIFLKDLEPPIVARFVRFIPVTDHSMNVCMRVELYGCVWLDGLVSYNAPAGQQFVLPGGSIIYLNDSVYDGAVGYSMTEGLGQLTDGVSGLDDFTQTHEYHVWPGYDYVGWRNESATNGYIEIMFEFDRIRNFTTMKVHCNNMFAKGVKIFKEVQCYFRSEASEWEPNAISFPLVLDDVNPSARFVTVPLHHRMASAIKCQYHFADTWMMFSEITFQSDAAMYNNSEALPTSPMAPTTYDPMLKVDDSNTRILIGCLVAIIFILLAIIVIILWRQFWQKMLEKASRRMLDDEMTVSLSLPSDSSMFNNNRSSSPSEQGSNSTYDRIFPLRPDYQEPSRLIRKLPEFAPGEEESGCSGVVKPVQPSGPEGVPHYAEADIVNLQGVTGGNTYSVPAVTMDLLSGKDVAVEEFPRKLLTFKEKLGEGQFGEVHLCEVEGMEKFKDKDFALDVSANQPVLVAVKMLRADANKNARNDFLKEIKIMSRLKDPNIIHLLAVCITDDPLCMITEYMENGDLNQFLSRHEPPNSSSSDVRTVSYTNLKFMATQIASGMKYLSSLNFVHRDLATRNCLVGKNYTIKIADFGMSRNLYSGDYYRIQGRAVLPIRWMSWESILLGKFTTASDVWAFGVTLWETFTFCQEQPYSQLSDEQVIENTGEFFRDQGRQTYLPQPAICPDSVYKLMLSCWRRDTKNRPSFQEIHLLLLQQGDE
Particulars: at 0.1 µM.

Assay [13] deals with T2, Discoidin domain-containing receptor 2 (Homo sapiens). Particulars: at 1 µM.
Assay [14] concerns the target Epidermal growth factor receptor (Homo sapiens) (UniProt P00533). Particulars: at 0.1 µM.
Assay [15] shares this target. The following applies: at 1 µM.
The subject of assay [16] is Epidermal growth factor receptor (Homo sapiens), P00533 [L858R]. Particulars: at 0.1 µM.
For assay [17] the test system is unchanged. Particulars: at 1 µM.
For assay [18], the system named is Epidermal growth factor receptor (Homo sapiens), P00533 [L861Q]. The following applies: at 0.1 µM.
Epidermal growth factor receptor (Homo sapiens), P00533 [L861Q], sequence (P00533 whole entry L861Q): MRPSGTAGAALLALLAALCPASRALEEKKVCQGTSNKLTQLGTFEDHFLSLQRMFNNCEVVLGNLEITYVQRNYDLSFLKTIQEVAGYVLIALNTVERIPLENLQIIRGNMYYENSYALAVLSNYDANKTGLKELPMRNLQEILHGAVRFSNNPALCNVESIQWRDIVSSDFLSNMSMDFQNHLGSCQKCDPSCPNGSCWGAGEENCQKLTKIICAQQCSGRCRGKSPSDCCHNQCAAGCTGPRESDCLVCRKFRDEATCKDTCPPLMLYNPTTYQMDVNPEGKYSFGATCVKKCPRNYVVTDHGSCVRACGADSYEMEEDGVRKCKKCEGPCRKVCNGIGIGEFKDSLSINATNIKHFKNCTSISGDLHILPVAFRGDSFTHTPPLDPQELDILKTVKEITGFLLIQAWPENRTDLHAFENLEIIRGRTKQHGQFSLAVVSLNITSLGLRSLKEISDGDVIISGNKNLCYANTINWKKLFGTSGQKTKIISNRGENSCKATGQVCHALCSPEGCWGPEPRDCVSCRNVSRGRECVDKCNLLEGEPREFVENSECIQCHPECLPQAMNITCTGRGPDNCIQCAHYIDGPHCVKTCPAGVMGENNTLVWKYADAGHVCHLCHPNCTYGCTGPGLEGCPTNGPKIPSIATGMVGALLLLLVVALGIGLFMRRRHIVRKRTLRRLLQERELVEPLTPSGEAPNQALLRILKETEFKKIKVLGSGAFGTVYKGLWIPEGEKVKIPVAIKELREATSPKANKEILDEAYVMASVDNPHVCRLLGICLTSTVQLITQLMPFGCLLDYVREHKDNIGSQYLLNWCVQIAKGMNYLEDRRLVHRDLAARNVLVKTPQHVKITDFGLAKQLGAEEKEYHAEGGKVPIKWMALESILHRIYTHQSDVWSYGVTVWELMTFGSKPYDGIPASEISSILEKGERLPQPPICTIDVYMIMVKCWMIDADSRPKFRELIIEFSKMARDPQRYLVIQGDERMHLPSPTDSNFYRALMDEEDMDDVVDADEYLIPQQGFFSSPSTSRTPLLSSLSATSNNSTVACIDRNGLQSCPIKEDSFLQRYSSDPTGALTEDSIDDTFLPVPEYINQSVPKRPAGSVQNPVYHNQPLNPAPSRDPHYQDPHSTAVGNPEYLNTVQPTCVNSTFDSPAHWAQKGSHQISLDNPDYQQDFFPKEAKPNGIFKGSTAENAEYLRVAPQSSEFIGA
The test system is the same in assay [19]. Particulars: at 1 µM.
Assay [20] relates to Epidermal growth factor receptor (Homo sapiens), P00533 [T790M]. The following applies: at 0.1 µM.
Epidermal growth factor receptor (Homo sapiens), P00533 [T790M], sequence (P00533 whole entry T790M): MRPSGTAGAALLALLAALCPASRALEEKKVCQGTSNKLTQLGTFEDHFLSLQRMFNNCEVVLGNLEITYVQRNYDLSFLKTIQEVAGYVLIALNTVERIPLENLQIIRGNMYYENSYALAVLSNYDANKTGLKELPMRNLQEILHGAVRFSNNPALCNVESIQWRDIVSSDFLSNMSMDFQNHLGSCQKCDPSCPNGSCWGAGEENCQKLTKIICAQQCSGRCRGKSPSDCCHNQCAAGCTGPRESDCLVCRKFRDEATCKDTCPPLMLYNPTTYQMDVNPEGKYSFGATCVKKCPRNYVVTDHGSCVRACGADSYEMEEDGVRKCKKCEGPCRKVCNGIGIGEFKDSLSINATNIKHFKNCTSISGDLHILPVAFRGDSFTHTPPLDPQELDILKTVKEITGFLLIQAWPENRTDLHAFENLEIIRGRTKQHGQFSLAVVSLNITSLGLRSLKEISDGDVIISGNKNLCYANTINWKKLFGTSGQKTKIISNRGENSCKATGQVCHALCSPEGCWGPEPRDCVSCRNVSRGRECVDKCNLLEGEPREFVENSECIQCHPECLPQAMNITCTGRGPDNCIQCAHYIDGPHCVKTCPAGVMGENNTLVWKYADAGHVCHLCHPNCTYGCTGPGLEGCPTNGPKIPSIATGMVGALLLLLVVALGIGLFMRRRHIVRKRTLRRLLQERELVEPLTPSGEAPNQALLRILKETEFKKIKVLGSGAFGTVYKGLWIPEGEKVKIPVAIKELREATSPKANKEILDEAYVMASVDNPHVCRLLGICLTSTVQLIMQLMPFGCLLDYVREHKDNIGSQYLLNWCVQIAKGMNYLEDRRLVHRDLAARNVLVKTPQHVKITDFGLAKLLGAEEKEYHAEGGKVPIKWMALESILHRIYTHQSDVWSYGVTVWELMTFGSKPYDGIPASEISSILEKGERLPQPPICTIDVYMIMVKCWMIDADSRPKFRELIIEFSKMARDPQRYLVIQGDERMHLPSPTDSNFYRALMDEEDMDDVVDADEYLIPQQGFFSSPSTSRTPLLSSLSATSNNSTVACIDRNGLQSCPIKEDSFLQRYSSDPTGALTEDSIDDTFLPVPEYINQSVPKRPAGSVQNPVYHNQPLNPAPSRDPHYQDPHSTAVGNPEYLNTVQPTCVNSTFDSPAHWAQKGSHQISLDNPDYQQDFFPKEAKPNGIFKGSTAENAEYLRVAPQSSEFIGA

Epidermal growth factor receptor (Homo sapiens), sequence (P00533 whole entry): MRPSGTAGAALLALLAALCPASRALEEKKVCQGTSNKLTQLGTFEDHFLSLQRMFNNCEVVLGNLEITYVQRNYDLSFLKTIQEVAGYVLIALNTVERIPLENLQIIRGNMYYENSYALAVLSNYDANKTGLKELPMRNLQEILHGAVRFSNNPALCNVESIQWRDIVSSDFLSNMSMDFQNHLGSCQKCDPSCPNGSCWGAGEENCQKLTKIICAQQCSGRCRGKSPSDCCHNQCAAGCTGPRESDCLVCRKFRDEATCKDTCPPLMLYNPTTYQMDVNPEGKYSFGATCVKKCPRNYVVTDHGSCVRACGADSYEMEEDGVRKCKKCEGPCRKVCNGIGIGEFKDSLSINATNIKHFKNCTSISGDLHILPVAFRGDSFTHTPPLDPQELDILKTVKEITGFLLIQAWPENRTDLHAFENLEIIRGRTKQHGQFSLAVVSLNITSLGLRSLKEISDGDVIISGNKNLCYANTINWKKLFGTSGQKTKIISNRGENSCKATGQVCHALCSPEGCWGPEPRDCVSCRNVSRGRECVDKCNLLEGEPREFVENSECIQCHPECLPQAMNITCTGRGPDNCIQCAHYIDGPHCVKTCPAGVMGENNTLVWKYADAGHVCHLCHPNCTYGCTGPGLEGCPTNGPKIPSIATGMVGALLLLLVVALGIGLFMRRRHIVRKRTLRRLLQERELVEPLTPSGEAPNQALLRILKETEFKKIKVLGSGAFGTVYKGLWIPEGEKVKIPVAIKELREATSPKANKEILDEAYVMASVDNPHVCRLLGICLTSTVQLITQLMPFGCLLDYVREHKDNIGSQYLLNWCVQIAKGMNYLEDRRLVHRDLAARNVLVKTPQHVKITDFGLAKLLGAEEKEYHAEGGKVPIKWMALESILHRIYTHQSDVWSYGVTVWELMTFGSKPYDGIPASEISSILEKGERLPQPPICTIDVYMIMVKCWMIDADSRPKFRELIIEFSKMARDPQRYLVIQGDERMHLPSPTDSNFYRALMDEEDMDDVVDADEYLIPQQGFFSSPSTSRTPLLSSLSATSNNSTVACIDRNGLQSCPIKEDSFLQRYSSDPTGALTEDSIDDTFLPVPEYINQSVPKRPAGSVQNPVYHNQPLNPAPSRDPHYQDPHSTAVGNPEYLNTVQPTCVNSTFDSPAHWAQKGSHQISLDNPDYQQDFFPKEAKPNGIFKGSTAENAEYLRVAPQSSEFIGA
Tyrosine-protein kinase receptor UFO (Homo sapiens), sequence (P30530 whole entry): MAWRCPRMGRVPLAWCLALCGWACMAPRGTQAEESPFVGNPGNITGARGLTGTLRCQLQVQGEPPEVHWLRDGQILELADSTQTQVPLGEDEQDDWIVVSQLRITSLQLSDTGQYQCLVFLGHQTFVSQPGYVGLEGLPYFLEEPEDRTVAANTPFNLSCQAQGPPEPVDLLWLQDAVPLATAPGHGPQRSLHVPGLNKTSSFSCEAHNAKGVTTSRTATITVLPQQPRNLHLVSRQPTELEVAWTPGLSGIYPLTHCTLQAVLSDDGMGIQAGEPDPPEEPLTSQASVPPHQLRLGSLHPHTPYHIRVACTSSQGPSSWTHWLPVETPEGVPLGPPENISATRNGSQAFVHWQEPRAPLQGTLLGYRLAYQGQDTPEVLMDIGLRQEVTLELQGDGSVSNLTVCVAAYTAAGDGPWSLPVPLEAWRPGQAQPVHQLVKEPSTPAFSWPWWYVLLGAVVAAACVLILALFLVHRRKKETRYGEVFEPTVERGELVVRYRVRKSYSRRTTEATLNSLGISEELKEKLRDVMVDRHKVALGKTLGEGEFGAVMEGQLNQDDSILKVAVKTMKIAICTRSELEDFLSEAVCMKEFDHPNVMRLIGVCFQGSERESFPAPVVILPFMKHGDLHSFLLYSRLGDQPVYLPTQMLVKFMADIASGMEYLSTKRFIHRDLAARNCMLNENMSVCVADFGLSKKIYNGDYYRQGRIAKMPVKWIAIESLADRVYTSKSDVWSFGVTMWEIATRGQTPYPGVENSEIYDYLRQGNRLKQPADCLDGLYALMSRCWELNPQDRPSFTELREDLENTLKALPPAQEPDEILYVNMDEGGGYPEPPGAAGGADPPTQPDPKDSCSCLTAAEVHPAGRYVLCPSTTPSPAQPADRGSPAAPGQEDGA
Protein-tyrosine kinase 6 (Homo sapiens), sequence (Q13882 whole entry, looked up): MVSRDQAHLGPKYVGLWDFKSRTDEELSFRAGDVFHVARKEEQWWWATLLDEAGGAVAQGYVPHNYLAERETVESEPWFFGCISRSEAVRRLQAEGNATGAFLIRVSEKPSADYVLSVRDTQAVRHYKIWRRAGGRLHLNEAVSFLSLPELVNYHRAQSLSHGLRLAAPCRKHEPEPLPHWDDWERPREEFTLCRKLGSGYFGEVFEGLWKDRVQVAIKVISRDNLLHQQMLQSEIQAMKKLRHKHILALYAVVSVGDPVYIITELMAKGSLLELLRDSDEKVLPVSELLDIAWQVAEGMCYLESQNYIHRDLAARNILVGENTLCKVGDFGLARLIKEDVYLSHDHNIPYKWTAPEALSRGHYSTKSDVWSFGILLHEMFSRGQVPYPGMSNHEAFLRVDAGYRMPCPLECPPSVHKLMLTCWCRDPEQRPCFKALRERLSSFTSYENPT

`NS(=O)(=O)c1cccc(Nc2cc(-c3ccc(F)cc3)n[nH]2)c1`: the inhibition in assay [1] is -3.83%; in [2], 2.05%; in [3], 6.41%; in assay [4], -2.37%; in [5], 4.82%; in assay [6], 1.68%. Further, the inhibition stood at 3.52% in assay [7]; 0.73% in assay [8]; 0.11% in assay [9]; 4.6% in assay [10]; 6.86% in assay [11]; 0.4% in [12]. Moreover, the inhibition is 2.6% in assay [13]; -0.56% in assay [14]; 3.41% in assay [15]; 1.69% in [16]; 6.63% in assay [17]; 2.18% in [18]. In addition, the inhibition in assay [19] is 5.8%; in assay [20], 2.62%.
For `Nc1ccc(C#Cc2cncnc2Nc2ccc(OCc3cccc(F)c3)c(Cl)c2)cc1`, the inhibition in assay [1] was -3.04%; in assay [2], 2.28%; in assay [3], 3.41%; in assay [4], 4.02%; in assay [5] it was 2.63%; in [6] it was 0.17%. For the same compound, the inhibition in assay [7] was 4.63%; in [8], -0.24%; in assay [9] it was 1.11%; in [10] it was -1.23%; in assay [11] it was 4.88%; in assay [12], 1.32%. Further, the inhibition in assay [13] was 0.65%; in assay [14], 45.5%; in [15], 82.8%; in assay [16], 5.98%; in [17] it was 35.2%; in assay [18] it was 23.1%. The inhibition in assay [19] was 37.2%; in [20], 2.51%.
For `Nc1nccc(-c2c(-c3ccc(F)cc3)nn3cc(C(F)(F)F)ccc23)n1`, the inhibition in assay [1] was 5.17%; in [2], 0.6%; in assay [3], 1.08%; in assay [4] it was -1.09%; in assay [5], 0.94%; in [6] it was 1.57%. Moreover, the inhibition was -4.29% in assay [7]; 0.89% in assay [8]; 0.4% in [9]; -0.9% in assay [10]; 1.17% in [11]; 1.51% in assay [12]. Moreover, the inhibition is 5.28% in assay [13]; -0.27% in [14]; 3.78% in assay [15]; 1.74% in [16]; 11.4% in [17]; -0.3% in assay [18]. The figures for the inhibition in assay [19] and in assay [20] were 3.8% and 0.44%, respectively.
For `CS(=O)(=O)CCNCc1nc(-c2ccc3ncnc(Nc4ccc(OCc5cccc(C(F)(F)F)c5)cc4)c3c2)cs1`, the inhibition in assay [1] was -2.54%; in [2], 1.22%; in assay [3] it was 4.48%; in assay [4], 3.48%; in [5] it was 5.73%; in assay [6] it was -0.74%. Moreover, the inhibition is 1.75% in assay [7]; 0.43% in assay [8]; 1.66% in assay [9]; 3.59% in assay [10]; 2.7% in [11]; 5.44% in assay [12]. Further, the inhibition in assay [13] turned out to be 5.59%; in [14], 14.6%; in assay [15], 64%; in assay [16] it was 8.86%; in assay [17], 43.9%; in [18], 11.5%. In addition, the inhibition was 34.8% in [19] and -1.75% in assay [20].
With `C[C@@H](Oc1cc(-n2cnc3ccc(OC[C@@H](O)CO)cc32)sc1C(N)=O)c1ccccc1Cl`, the inhibition in assay [1] was 3.2%; in assay [2] it was -0.24%; in assay [3], 3.09%; in [4] it was 4.05%; in assay [5] it was 0.31%; in assay [7] it was -0.38%. Besides, the inhibition in assay [8] was -0.29%; in assay [9], -0.5%; in [10] it was -0.73%; in [11], -0.52%; in assay [12], 0.32%; in assay [13] it was 0.79%. For the same compound, the inhibition is -0.06% in assay [14]; 2.04% in assay [15]; -2.48% in assay [16]; 1.14% in assay [17]; -1.31% in [18]; -2.45% in [19]. The inhibition in assay [20] is -3.45%.
`CN(c1ccc(NC(=O)Nc2ccc(OC(F)(F)F)cc2)cc1)c1ccnc(Nc2cccc(S(N)(=O)=O)c2)n1`: the inhibition is 16.2% in assay [1]; 29.4% in [2]; 86.3% in [3]; 5.28% in assay [4]; 26.1% in [5]; 16.1% in assay [6]. Also, the inhibition in assay [7] stood at 77.1%; in assay [8], 0.33%; in assay [9], 5.19%; in assay [10], 3.6%; in assay [11], 29.4%; in [12], 53.2%. Also, the inhibition in assay [13] was 88.6%; in assay [14], -0.6%; in assay [15], 3.21%; in [16] it was 1.4%; in assay [17] it was 3.36%; in assay [18] it was 1.14%. The results for the inhibition in assay [19] and in assay [20] were 5.92% and 1.81%, respectively.

In general, inhibition refers to the relative decrease from the control value, in per cent.
